Results published in PubChem BioAssay (NCATS).
Inconclusive results are not listed. Unmarked numbers belong to inactive results. The source made the active and inactive calls. Calls follow the shape of the dose curve; as a rule, active = well fitted inhibition curve with a large enough effect; inconclusive = small, poorly fitted or top-dose-only effect; inactive = no such curve, though single readings can be large or run the other way. Where a SMILES comes first, the peptide text is derived from it. The star is where a group is joined. AMC = Cc1cc(=O)oc2cc(N*)ccc12; βNA = c1ccc2cc(N*)ccc2c1; Cbz = O=C(OCc1ccccc1)*; PhAc = O=C(Cc1ccccc1)*

Assay: Primary fluorescence-based thiol-reactive (MSTI) qHTS assay for identification of artifact compounds. (AID 1845221); also: nearly all actives have a fitted effect of over 65% in size;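 as to activity change, negative = thiol reactive: thiol-reactive compounds lower the probe fluorescence signal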
Details: MSTI thiol-reactivity probe, 1 h; series mostly up to 53.8 µM; activity change, negative = thiol reactive: at the top concentration
Description: PI: Alexander Tropsha Ph.D.
UNC Eshelman School of Pharmacy
University of North Carolina, Chapel Hill, North Carolina
Hits from high-throughput screening (HTS) of chemical libraries are often false positives due to their interference with the assay detection technology. In response to this problem, we generated the largest publicly available library of chemical liabilities and developed a free webtool to predict HTS artifacts, both of which are described herein. More specifically, we generated, curated, and integrated HTS datasets for thiol reactivity, redox activity, and luciferase (firefly and nano) activity. Using these curated datasets, we developed and validated several Quantitative Structure-Interference Relationship (QSIR) models to predict nuisance behavior. […] These models were employed for virtual profiling of the National Center for Advancing Translational Science's (NCATS) in-house library, and 256 compounds for each assay were selected for the experimental validation of nuisance behavior. The BA for these external predictions ranged from 58 to 78% for compounds within the applicability domains of the models. […] The models developed in this study, along with aggregation models previously developed by our group (SCAM Detective) were implemented in "Liability Predictor," an online tool which may be used as part of chemical library design or for triaging HTS hits. Both the models and the curated datasets are publicly available at https://liability.mml.unc.edu/.
SEQUENCE No. (e.g., 1, 2, 3, etc.); […] (e.g., Cells, Incubation, Reagent, etc.); VALUE; DESCRIPTION.
1; Reagent; 4 uL; […].
2; Compounds and control; 16 nL; Kalypsis pin tool (Wako USA) equipped with a 1536-well pin head.
4; Detection; Fluorescence, ViewLux microplate reader, 525 nm excitation, 598 nm emission.
NOTES (numbers refer to Sequence numbers above)
1. Assays determining (E)-2-(4-mercaptostyryl)-1,3,3-trimethyl-3H-indol-1-ium (MSTI) reactivity were performed as previously described in the literature with modifications for the quick identification of compounds reacting with thiol. In brief, 4 uL of MSTI or positive control Acetyl-MSTI (final concentrations of 4 uM and 4 uM, respectively) in assay buffer (2% DMSO in 1X PBS pH 7.4) was dispensed into all wells of a 1536-well assay plate (solid-bottom black plate; Greiner Bio One, Monroe, NC).
2. A Wako Pin-tool (Wako Automation, Richmond, VA) was used to transfer 16 nL of compounds (consisting of 7-plates in qHTS format, final concentration range 18.3 nM to 114 uM) or control MLS001163887 (final concentration range 1.22 nM to 40 uM).
3. Plates were centrifuged (121xg, 15 seconds) and incubated for 1 hour at room temperature protected from light.
4. Samples were read for fluorescence (Ex/Em = 525(20)/598(25) nm) on a ViewLux CCD imager (PerkinElmer). Data were normalized to Acetyl-MSTI (0% activity) and MSTI (100% activity) and the resulting percent inhibition data were fitted to a 4-parameter Hill equation using NCATS in-house software.
Potency is read from the fitted curve at half-maximal effect.

| Compound | Potency | activity change, negative = thiol reactive |
| --- | --- | --- |
| COc1ccc(C(=O)OC2C3C=COC(OC4OC(CO)C(O)C(O)C4O)C3C3(CO)OC23)cc1OC (stereo not given) | 4.12 µM (active) |  |
| NC(Cc1c[nH]c2ccc(O)cc12)C(=O)O (stereo not given) | 16.8 µM (active) |  |
| CC(C)=C1C[C@@]2(C)C(=CC1=O)CC[C@@H](O)[C@@H]2C |  | 3.08% |
| C[C@@H]1[C@H](O)[C@@H]2OC(=O)C3=C2[C@H](CCC3)[C@@]12C[C@@H](c1ccoc1)OC2=O |  | 6.14% |
| CC(C(=O)Nc1cc(C#N)ccc1CCCC(=O)O)c1ccc(F)c2ccccc12 (stereo not given) |  | 46.6% |
| COc1c(C)c(OCC=C(C)C)cc2c1COC2=O |  | 4.57% |
| CC(=O)OC1CC2(C)C(CCC(C)C23Cc2c(O)cc4c(c2O3)CNC4=O)C(C)(C)C1O (stereo not given) |  | 18.4% [at 25.6 µM] |
| COc1ccc(NC(=O)c2ccc(-c3ccc(C(N)=O)cc3C)cc2)cc1N1CCN(C)CC1 |  | -12.3% |
| CC1(O)CC(O)C2C(C(=O)O)=COC(OC3OC(CO)C(O)C(O)C3OC(=O)/C=C/c3ccc(O)cc3)C21 (stereo not given) | 4.12 µM (active) |  |
| Cn1cc(Nc2cnccc2C(=O)O)c2cccnc21 |  | -12.5% |
| CC(=O)c1[nH]cc(CCC(=O)O)c1CC(=O)O |  | 0.783% |
| CC1(C)CCC[C@@]2(C)[C@H]1[C@H](O)C=C(CO)[C@]2(O)CO |  | 27.6% |
| COc1ccc(CCC(=O)c2c(O)cc(O[C@@H]3O[C@H](CO)[C@@H](O)[C@H](O)[C@H]3O[C@@H]3O[C@@H](C)[C@H](O)[C@@H](O)[C@H]3O)cc2O)cc1O |  | 34.2% |
| COc1cc(/C=C/C(=O)O[C@@H]2O[C@H](CO)[C@@H](O)[C@H](O)[C@H]2O)ccc1O | 4.65 µM (active) |  |
| CN1CCN(c2nc(-c3ccc(C(=O)NC4(C(=O)NCC#N)CCCCC4)cc3)cs2)CC1 |  | 20.4% |
| CCOc1ncc(S(=O)(=O)N2CCN(CC)CC2)cc1-c1nc2c(CC)n(CCOC)nc2c(=O)[nH]1 |  | 76.3% |
| O=C(/C=C/c1ccc(O)cc1)OCC1OC(O)C(OC2OC(CO)C(O)C(O)C2O)C(O)C1O (stereo not given) |  | -12.4% [at 25.6 µM] |
| COc1cc(O)c2c(c1Cl)CC(C)OC2=O (stereo not given) |  | 26.8% |
| CC(C)CC(NC(=O)OCc1ccccc1)C(=O)NC(CC(C)C)C(=O)NC(CCC(=O)O)C(=O)Nc1ccc2ccccc2c1 (stereo not drawn) (Cbz-Leu-Leu-Glu-βNA; configuration not given here) |  | 92.4% |
| COc1ccc(C2C(C(=O)O)C(C(=O)O)C2c2ccc(OC)cc2O[C@@H]2O[C@H](CO)[C@@H](O)[C@H](O)[C@H]2O)c(O[C@@H]2O[C@H](CO)[C@@H](O)[C@H](O)[C@H]2O)c1 (stereo not given in full) | 2.81 µM (active) |  |

| Compound | Potency | activity change, negative = thiol reactive |
| --- | --- | --- |
| CCN1CCN(C(=O)N[C@@H](C(=O)N[C@@H]2C(=O)N3[C@@H]2SC(C)(C)[C@@H]3C(=O)O)c2ccccc2)C(=O)C1=O |  | 34.7% |
| C[C@]1(C2CCCC2)Cc2cc(OCC(=O)O)c(Cl)c(Cl)c2C1=O |  | 80.5% |
| CCCC(C(=O)O)c1c(C)nc2ccc(Cl)cc2c1-c1ccccc1 (stereo not given) |  | 76.5% |
| Cc1cc(=O)oc2cc(NC(=O)[C@H](CCC(=O)O)NC(=O)[C@H](CC(C)C)NC(=O)[C@H](CC(C)C)NC(=O)OCc3ccccc3)ccc12 (Cbz-Leu-Leu-Glu-{AMC}) |  | 185% |
| COC(=O)C1=CO[C@@H](O[C@@H]2O[C@H](CO)[C@@H](O)[C@H](O)[C@H]2O)[C@@H]2C(C)CC(=O)[C@]12O (stereo not given in full) |  | -19.1% [at 25.6 µM] |
| O=C(/C=C/c1ccc(O)c(O)c1)O[C@H]1[C@@H]2C=CO[C@@H](O[C@@H]3O[C@H](CO)[C@@H](O)[C@H](O)[C@H]3O)[C@@H]2[C@@]2(CO)O[C@@H]12 | 2.07 µM (active) |  |
| C=C1C(=O)O[C@@H]2/C=C(\C)CC/C=C(\C(=O)O[C@@H]3O[C@H](CO)[C@@H](O)[C@H](O)[C@H]3O)CC[C@@H]12 | 4.12 µM (active) |  |
| O=C(/C=C/c1ccc(O)cc1)O[C@H]1[C@H](OC2CCCCC2O)O[C@H](CO)[C@@H](O)[C@@H]1O (stereo not given in full) | 4.12 µM (active) |  |
| c1cc(-c2cc(C3CCNCC3)[nH]n2)ccn1 |  | 15.3% [at 25.6 µM] |
| CCOC(=O)CNC(=O)[C@@H]1CCCN1C(=O)Cc1ccccc1 (PhAc-Pro-Gly-OEt) |  | -10.3% |
| CC(C)C(O)(CO)CCO[C@@H]1O[C@H](CO[C@H]2OC[C@](O)(CO)[C@H]2O)[C@@H](O)[C@H](O)[C@H]1O (stereo not given in full) |  | 6.35% [at 25.6 µM] |
| C[C@@]1(O)[C@H](O)[C@@H](CO)O[C@H]1n1cnc2c(=O)[nH]c(N)nc21 |  | -1.39% |
| COC(=O)C1=COC(OC2OC(CO)C(O)C(O)C2O)C2C(C)C(OC(=O)/C=C/c3ccc(O)cc3)C(O)C12 (stereo not given) | 11.6 µM (active) |  |
| CC(=O)O[C@H]1C[C@@H](O)C(C)(C)C2C[C@@H](OC(C)=O)[C@@]3(C)C4=CCC(C(CO)CC(O)C5OC5(C)C)[C@]4(C)CCC3[C@]21C (stereo not given in full) |  | 34.8% [at 25.6 µM] |
| Cc1cn(C[C@H](N)C(=O)O)c(=O)n(Cc2ccsc2C(=O)O)c1=O |  | -12.9% |
| CC1(C)C2CC[C@]3(C)C(C(=O)C=C4[C@H]5C[C@@](C)(C(=O)O)CC[C@]5(C)CC[C@]43C)[C@@]2(C)CC[C@@H]1O (stereo not given in full) |  | 22.6% [at 25.6 µM] |
| CCC(C)/C=C(C)/C=C/C1=CC2=C(Cl)C(=O)C(C)(OC(C)=O)C(=O)C2=CN1CCCCC(N)C(=O)O (stereo not given) | 0.653 µM (active) |  |
| CC(C)(O)c1ccc2c(c1)C(=O)C[C@H]1[C@](C)(C(=O)O)CCC[C@]21C |  | -11.6% |
| C=C1C(O)C(O)C2(CC3C(C)=CCC4C(C)(C(=O)O)CCCC34C)OC2C1O (stereo not given) | 5.21 µM (active) |  |
| COC(=O)C(CC1(O)c2ccccc2N2C(=O)C(CC(C)C)NC21)n1cnc2ccccc2c1=O (stereo not given) |  | 117% [at 25.6 µM] |
